# Experimental data reported in the supplement of paper PMC6135742.
# Where a name gives a salt, the structure may show the parent alone. ± gives the standard deviation of the averaged measurements. In all, about 2,600 compounds were measured (“MBP+ mature oligodendrocyte number relative to DMSO vehicle control”: median about -0.34, highest 2% from about 13 on). The list comes from a sample in which the highest values are over-represented; it also holds similar structures and randomly drawn compounds.
# Test system: jimpy (Plp1 jimpy) mouse iPSC-derived oligodendrocyte progenitor cells
# Assay: MBP+ mature oligodendrocyte number relative to DMSO vehicle control (SDs above negative control mean); higher = more surviving jimpy oligodendrocytes (rescue)
# Settings: 10 µM; 3 days
# Procedure: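 Primary phenotypic screen of >3,000 bioactive compounds (Selleck L1700 and Sigma LO1280 libraries) at a single dose of 10 µM. Compounds were added to jimpy (Plp1 mutant) mouse iPSC-derived OPCs at the start of thyroid hormone-induced oligodendrocyte differentiation, one well per compound in 384-well plates. After 3 days cells were stained for MBP, Sox10 and DAPI and imaged with an Operetta system. MBP+ oligodendrocyte number and total cell number were expressed as the number of SDs above the mean of the DMSO negative control on the same plate (n=16 control wells per plate). Hits were defined as >=4 SD for oligodendrocytes and >=2 SD for total cells.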
row,Compound,MBP+ mature oligodendrocyte number
1,NCCCCCNCC12CC3CC(CC(C3)C1)C2 [IEM 1754 dihydrobroMide],-4.82
2,O=C1NCC2(CCN(CCc3ccccc3)CC2)O1 [Fenspiride HCl],21.6
3,O=C1NCC2(CCN(CCc3ccccc3)CC2)O1 [Fenspiride hydrochloride],10.5
4,O=C1NCN(c2ccccc2)C12CCN(CCCC(c1ccc(F)cc1)c1ccc(F)cc1)CC2 [Fluspirilene],-4.41
5,O=C(O)P(=O)(O)O [Foscarnet Sodium],-1.56
6,CC(=O)OC[C@H]1O[C@@H]([S-])[C@H](OC(C)=O)[C@@H](OC(C)=O)[C@@H]1OC(C)=O.CCP(CC)CC.[Au+] [Auranofin],< -3.85
7,CC1(C)O[C@@H]2C[C@H]3[C@@H]4CCC5=CC(=O)C=C[C@]5(C)[C@H]4[C@@H](O)C[C@]3(C)[C@]2(C(=O)CO)O1 [Desonide],9.44
8,CCCC1O[C@@H]2C[C@H]3[C@@H]4CCC5=CC(=O)C=C[C@]5(C)[C@H]4[C@@H](O)C[C@]3(C)[C@]2(C(=O)CO)O1 (some centres not stated) [Budesonide],13.4 ± 10
9,C[C@]12C=CC(=O)C=C1CC[C@@H]1[C@@H]2[C@@H](O)C[C@@]2(C)[C@H]1CC[C@]2(O)C(=O)CO [Prednisolone],7.54
10,Nc1ccccc1NC(=O)c1ccc(CNc2nccc(-c3cccnc3)n2)cc1 [Mocetinostat (MGCD0103)],< -6.7
11,"CC(O)C(O)[C@H]1CNc2nc(N)[nH]c(=O)c2N1 (stereo partly drawn) [(6R)-5,6,7,8-Tetrahydro-L-biopterin hydrochloride]",-1.5
12,"CCCn1c(=O)c2c(ncn2C)n(CCC)c1=O [1,3-Dipropyl-7-methylxanthine]",0.502
13,CO/N=C(\C(=O)N[C@@H]1C(=O)N2C(C(=O)O)=C(Cn3ccc(=N)n3CCO)CS[C@H]12)c1csc(N)n1 [Cefoselis Sulfate],0.982
14,CC(C)C[C@H](NC(=O)[C@@H](NC(=O)c1cccc(-c2ccccc2)n1)[C@@H](C)O)B(O)O,< -6.7
15,CC(C)[C@H](NC(=O)c1ccc2ccccc2n1)C(=O)N[C@@H](CC(=O)O)C(=O)COc1c(F)cccc1F,24.8
16,C[C@H](NC(=O)C(=O)Nc1ccccc1C(C)(C)C)C(=O)N[C@@H](CC(=O)O)C(=O)COc1c(F)c(F)cc(F)c1F [Emricasan],10.3
17,NC[C@@H]1O[C@H](c2ccccc2)Cc2c1ccc(O)c2O,-0.675
18,NC(N)=NC(N)=Nc1ccccc1 [1-Phenylbiguanide],0.289
19,C[C@]12CC[C@H](O)CC1=CC[C@@H]1[C@@H]2CC[C@]2(C)C(n3cnc4ccccc43)=CC[C@@H]12 [Galeterone],16.8

row,Compound,MBP+ mature oligodendrocyte number
1,CC(=O)[C@H]1CC[C@H]2[C@@H]3CC=C4C[C@@H](O)CC[C@]4(C)[C@H]3CC[C@]12C [Pregnenolone],-3.89
2,CC[C@H](/C=C/[C@@H](C)[C@H]1CC[C@H]2[C@@H]3CC=C4C[C@@H](O)CC[C@]4(C)[C@H]3CC[C@]12C)C(C)C [Stigmasterol],-1.84
3,CC(C)C[C@H](NP(=O)(O)O[C@H]1O[C@H](C)[C@@H](O)[C@H](O)[C@@H]1O)C(=O)N[C@@H](Cc1c[nH]c2ccccc12)C(=O)O [Phosphoramidon disodium],-0.211
4,CN(N=O)C(=O)NC1C(O)OC(CO)C(O)C1O (configuration not stated) [Streptozotocin (STZ)],0.109
5,CN(C)C1CCN(C(=O)c2ccc(NC(=O)Nc3ccc(-c4nc(N5CCOCC5)nc(N5CCOCC5)n4)cc3)cc2)CC1,< -6.01
6,CC(C)(N)c1ncc(-c2ccc(OC(F)(F)F)cc2)[nH]1,-1.43
7,O=C(NC(NC(=S)Nc1ccc(F)c([N+](=O)[O-])c1)C(Cl)(Cl)Cl)C(c1ccccc1)c1ccccc1 (configuration not stated),-5.76
8,CCN(CC)Cc1ccc(C(=O)N(CCc2ccccc2OC)[C@@H]2CCNC2)cc1,-3.89
9,CCCC(CCC)C(=O)O[C@H]1C[C@H]2CC[C@@H](C1)[N+]2(C)C [Anisotropine methyl bromide],32.5
10,CCCC(CCC)C(=O)O [Valproic acid sodium salt (Sodium valproate)],0.72
11,CCCC(CCC)C(=O)O [Divalproex Sodium],2.05
12,CCCC(CCC)C(=O)O [Valproic acid sodium],0.147
13,CC(C)[N+]1(C)[C@@H]2CC[C@H]1C[C@@H](OC(=O)C(CO)c1ccccc1)C2 (some centres not stated) [Ipratropium bromide],-0.439
14,CC(C)[N+]1(C)[C@@H]2CC[C@H]1C[C@@H](OC(=O)C(CO)c1ccccc1)C2 (some centres not stated) [Ipratropium Bromide],0.883
15,"Nc1cc(C(F)(F)F)c(-c2cc(N3CCOCC3)nc(N3CCOCC3)n2)cn1 [BKM120 (NVP-BKM120, Buparlisib)]",-4.7
16,Clc1ccc(N2CCN(Cc3cc4ccccn4n3)CC2)cc1,0.61
17,"CCCCS(=N)(=O)CCC(N)C(=O)O (racemic) [DL-Buthionine-[S,R]-sulfoximine]",-0.472
18,COc1ccc(CCN(C)CCCC(C#N)(c2ccc(OC)c(OC)c2)C(C)C)cc1OC (racemic) [(±)-Verapamil hydrochloride],-2.6
